Rows were chosen to be rich in hits. Some 5.1% of all compounds tested hit in one or more screens of this group.
CRFBP-R2 block: CRF-BP/CRF-R2 complex antagonism. HEK293 CRF-R2/CRF-BP, CRF-induced calcium fluorescence. inhibition, % at 11.8 µM. actives 0.59% (n = 350,000). AID 588475;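 active = inhibition of the ligand-induced calcium signal above about 50% at the single tested concentration, limit read from the data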
GRIN3A LBD mod: NR3A (human) ligand-binding domain modulation | NR3A LBD differential scanning fluorimetry, Tm shift; 0% = protein alone, 100% = glycine-bound protein | Tm shift relative to glycine control, % at 25 µM | actives 2.5% (n = 340,000) | AID 1259313;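 active = melting temperature shift of at least 10% of the positive control shift, at one fixed dose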
MPTP inh: permeability transition pore inhibition | isolated mouse mitochondria, Ca2+ swelling absorbance, 30 min | inhibition, % at 10 µM | actives 1.4% (n = 360,000);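 active = inhibition of 50% or more, scaled per plate between neutral and stimulator controls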;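 note: 0% = DMSO wells given calcium and 100% = 1 mM EGTA wells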
TMEM16A inh: inhibitors of mouse TMEM16A calcium-activated chloride channel; Q8BHY3; actives 1.2% (n = 310,000); normalized B-score (activity score, 25-100; higher = stronger inhibition) at 10 µM; HEK293 TMEM16A/YFP iodide influx fluorescence, ionomycin;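 active = ratio plate-corrected score three or more library SD toward inhibition, starting fluorescence score within five deviations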;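 note: score derived from kinetic fluorescence span divided by baseline fluorescence per well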
CRFR2-BP ag: agonists of human CRF-binding protein/CRF-R2 receptor complex; HEK293 CRF-R2/CRF-BP, calcium dye fluorescence (FLIPR); percent of saturating CRF peptide response; activation, % at 13.2 µM; actives 0.46% (n = 350,000); AID 588473;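 active = activation of at least 50%, plus an integration ratio under a set limit after plate pattern correction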;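 note: plate controls were neutral control wells without compound for no effect and CRF at EC100 for full effect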
TMEM16A act: mouse TMEM16A channel activation, primary screen. B-score at 10 µM. HEK293 TMEM16A/YFP-H148Q/I152L, iodide quench fluorescence; stronger effect = lower value. actives 0.3% (n = 340,000). AID 623877. Q8BHY3;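 active = fluorescence-ratio B-score plate-corrected deviation score at least 3 library SD below zero, with starting fluorescence score within 5 deviations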;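 note: channel opened by trigger with iodide after compound preincubation; score built on the fluorescence ratio of max minus min over baseline; more negative score means more quench and so TMEM16A activation or potentiation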
The depositor's hits bear a star; i = inactive; x = no result shown.

SMILES	CRFBP-R2 block	GRIN3A LBD mod	MPTP inh	TMEM16A inh	CRFR2-BP ag	TMEM16A act
COc1ccc(C2=CC(c3ccc(C)cc3)n3nnnc3N2)cc1 (stereo not drawn)	-81.1	-7.7	6.4	i	91.5*	i
CC(=O)Oc1ccc(/C=C(\NC(=O)c2ccco2)C(=O)NCc2ccco2)cc1	6.9	0.8	-0.2	i	1.2	i
COc1ccc(C(=O)NC(C)c2cnn(-c3ccccn3)c2C)o1 (stereo not drawn)	-7.6	2.1	-1.0	i	2.8	i
O=C(Nc1ccc2nccnc2c1)Nc1ccccc1Cl	2.7	-10.8	-1.6	i	-0.4	i
Cc1ccc(NC(=O)CSCC(=O)N(C)CC(=O)Nc2cccc(F)c2)cc1	7.8	-0.7	-1.3	i	-1.1	i
CCOc1ccccc1/C=C(/NC(=O)c1ccccc1)C(=O)NC(C)c1ccccc1 (stereo not drawn)	113.4*	-8.1	0.4	i	-0.6	i
Cc1c(N/N=C(\C#N)C(=O)c2ccc(Cl)cc2)c(=O)n(-c2ccccc2)n1C	7.4	-5.7	9.8	i	0.1	i
COCCNC(=O)c1ccc(CN2CCc3ccccc3C2)cc1	9.5	-1.8	-1.0	i	-1.5	i
CC1CN(C(=O)COC(=O)/C=C/c2cccc([N+](=O)[O-])c2)CC(C)O1 (stereo not drawn)	3.5	-1.6	-3.4	x	2.3	i
CCC(c1ccccc1)c1nc(-c2cccnc2)no1 (stereo not drawn)	26.6	12.2*	-0.4	i	0.3	i
N#C/C(=C\c1ccc(OCc2ccccc2)cc1)C(N)=O	-86.3	11.6*	-1.6	i	-6.3	i
CC1CCC(NC(=O)COC(=O)C2=NN(c3ccccc3)C(=O)CC2)CC1 (stereo not drawn)	-0.3	-1.8	-3.3	x	1.0	i
O=C(c1cc2ccccc2c(=O)o1)N1CCCC1	x	x	x	i	x	x
O=C(CCCC(=O)NNC(=O)Nc1ccccc1)NNC(=O)Nc1ccccc1	7.7	-1.7	-1.0	i	0.3	i
O=C(COc1ccc(F)cc1)N/N=C/c1cccc2cccnc12	-16.1	-1.8	-0.9	i	0.0	i
N#C/C(=C\c1ccc([N+](=O)[O-])cc1)C(=O)NCCCn1ccnc1	-12.3	2.2	4.0	i	1.4	i
Cc1ccc(/C=C/C(=O)N2CCN(c3cccc(C(F)(F)F)c3)CC2)cc1	-32.5	20.7*	13.5	i	-1.1	i
CC(C)c1cc(-c2cc(C(=O)Nc3ccccc3)on2)nc(NCC2CC2)n1	x	x	x	i	x	x
OCc1ccc(-c2nn(Cc3ccccc3)c3ccccc23)o1	-9.1	-1.3	-0.9	i	0.7	i
O=C(CSc1nc(-c2ccc(Cl)cc2)[nH]c(=O)n1)Nc1cccc(Cl)c1	24.1	12.1*	38.5	i	-1.3	i
O=C(CSCc1c(Cl)cccc1Cl)NN=C1CCCC1	4.0	-1.2	0.9	i	0.2	-28.9*
Cc1nc(SC(C)C(=O)NC2CCCC2)c2ccccc2n1 (stereo not drawn)	14.9	0.6	-1.0	x	-0.7	-30.7*
CCc1nc2c(OCC3COc4ccccc4O3)cccn2c1N(C)C(=O)c1cccc(OC)c1 (stereo not drawn)	x	x	-0.6	x	x	x
CC(=O)C1=CCC(c2ccc(Br)cc2)N(S(=O)(=O)c2ccc(C)cc2)C1 (stereo not drawn)	x	x	0.4	x	x	x
CC(C)[C@H](NC(=O)c1ccco1)C(=O)OCC(=O)Nc1cccc(F)c1	-1.0	-1.2	0.5	i	-3.8	-40.7*
SMILES	CRFBP-R2 block	GRIN3A LBD mod	MPTP inh	TMEM16A inh	CRFR2-BP ag	TMEM16A act
COc1ccc(OC)c(NS(=O)(=O)c2ccc(NC(=O)c3ccc(NS(C)(=O)=O)cc3)cc2)c1	-9.4	20.7*	-1.4	i	0.3	i
Cc1ccc2c(c1)N(S(=O)(=O)c1ccc(F)cc1)C(C(C)(C)C)CO2 (stereo not drawn)	11.4	6.0	6.3	i	-0.2	i
COc1ccc(CNS(=O)(=O)c2ccc3c(c2)NC(=O)C(C)S3)cc1 (stereo not drawn)	6.7	-0.7	1.3	i	-1.5	i
COc1cc(OC)cc(C(=O)Nc2ccc(S(=O)(=O)Nc3cnc4ccccc4n3)cc2)c1	65.3*	-0.1	2.4	i	-0.2	i
N#CCc1ccc(NS(=O)(=O)c2cccs2)cc1	111.5*	1.0	1.4	i	-0.1	i
CCc1ccc(O)c(-c2cc(C(=O)Nc3cccnc3)[nH]n2)c1	-16.6	19.6*	12.7	i	1.0	i
C[N+]1(CCC(=O)c2ccccc2)CCCCC1	-27.8	10.2*	3.9	i	-1.6	i
N#CCCN(Cc1cccnc1)S(=O)(=O)c1ccc2ccccc2c1	10.9	2.8	0.2	x	-0.9	i
Cc1nc(N2CCN(c3ccccc3)CC2)[nH]c(=O)c1C	25.9	-0.2	1.6	i	0.7	i
O=C(Nc1ccccc1N1CCOCC1)c1ccc([N+](=O)[O-])o1	48.8	18.6*	1.6	i	-1.3	i
Cc1ccccc1OCc1nnc(SCC(=O)Nc2ccc3nc(SCC(=O)NC(C)(C)C)sc3c2)n1C	7.5	-0.7	0.6	100*	-0.4	i
O=C(CSc1ccccc1)Nc1ccc(-c2nc3ccccc3[nH]2)cc1	-50.0	32.9*	0.2	i	-0.9	i
CCCCn1nnnc1C1(C)CCC(=O)N1CC1CCCCC1 (stereo not drawn)	x	x	-0.5	x	x	x
O=C(CC1C(=O)NCCN1C(=O)Nc1ccccc1)Nc1ccc2c(c1)OCO2 (stereo not drawn)	73.6*	-1.2	0.0	i	9.4	i
CN(CC(=O)Nc1ccccc1N1CCCC1)S(=O)(=O)c1ccc(F)cc1	-13.9	-0.4	-0.6	i	-1.1	i
COCCN(C(=O)c1ccc(-c2ccc([N+](=O)[O-])cc2)o1)c1c(N)n(CC(C)C)c(=O)[nH]c1=O	2.2	1.8	0.1	x	0.0	i
O=C(Nc1cccc(Cl)c1)c1ccc2ncsc2c1	-25.0	33.8*	-0.2	i	-1.2	i
COc1ccc(-c2cc(C(=O)Nc3ccc(NC(C)=O)cc3)[nH]n2)c(C)c1	x	x	-0.1	x	x	x
CN(C)c1ccc(CN(C(=O)COc2ccc(Br)cc2)C2CCS(=O)(=O)C2)cc1 (stereo not drawn)	20.8	0.1	2.1	i	-2.0	i
CCN(CC)S(=O)(=O)c1ccc2[nH]cc(C(=O)NC3CC3)c(=O)c2c1	-2.4	1.4	1.0	i	-0.7	i
Cc1cccc(NC(=O)Nc2ccc(Cl)c(Cl)c2)n1	2.0	2.8	12.5	i	-0.2	i
